Cell count and inhibition data for 26 molecules are collected here from PubChem BioAssay AID463183 (Sanford-Burnham Center for Chemical Genomics, 2010).

Broadly, the inhibition is the change of the read-out against control, counted positive when it falls.

The assay in a line: hepatocyte lipid droplet accumulation inhibitors, confirmation, imaging, AML12 mouse hepatocytes, single concentration, high-content (AID 463183).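 For Cell count: cells counted after overnight compound exposure.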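 For inhibition: plate controls were DMSO with oleic acid for no effect and 5 µM Triacsin-C for full effect.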 The note with it: BODIPY lipid droplet imaging, at 5.2 µM, droplets induced with 100 µM oleic acid; cell count: measured here: cell count, cytotoxicity; inhibition: stronger effect = higher value.

The other results are listed elsewhere or left out. Activity calls are given as the source filed them.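 Rule for the calls: active = inhibition of lipid droplet metric at least 50%, with more than 300 cells in each of four replicates; inconclusive = wells under 300 cells, flagged as toxic or low count; inactive = the rest.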

Turning to `CCCN(CCC)c1nc2c(C)cccn2c(=O)c1/C=C1/SC(=S)N(Cc2ccco2)C1=O`, the cell count was 1560 cells and the inhibition was 51.2% (inactive).

On to `Cc1cc(C(=O)NC2CCCc3c2cnn3-c2cccc(C)c2C)c(C)o1` (configuration not stated), for which the cell count came to 1560 cells and the inhibition is 78.5% (active).

Take `CN(C)c1ccc(Nc2c3c4c(cccc4n(C)c2=O)C(=O)c2ccccc2-3)cc1`: the cell count came to 1580 cells and the inhibition is 14.8% (inactive).

For `CC(C)(C)NC(=O)Cn1cnc2cc([N+](=O)[O-])ccc2c1=O`, the cell count turned out to be 1630 cells and the inhibition is 21.8% (inactive).

On to `CCOc1ccc(CCNC(=O)CCc2nnc3ccc(N4CCCC4)nn23)cc1OCC`, for which the cell count is 1650 cells and the inhibition is 100% (active).

For `COc1ccc(C(C(=O)NC(C)(C)C)N(Cc2ccc(F)cc2)C(=O)CCC(=O)Nc2cc(C)on2)cc1` (configuration not stated), the cell count amounted to 1630 cells and the inhibition was 108% (active).

Turning to `O=C1Nc2ccc(Br)cc2/C1=N/N=C/C1=C(N2CCOCC2)C(=C\c2ccccc2)/CC1`, the cell count is 1660 cells and the inhibition is 65.8% (active).

As for `Cc1c(C(=O)NCc2ccccc2)cnn1-c1ccccc1`, the cell count worked out at 1670 cells and the inhibition is 26.9% (inactive).

On to `CCOc1ccc(CCNC(=O)Nc2ccccc2)cc1OCC`, for which the cell count was found to be 1550 cells and the inhibition is 109% (active).

As to `CCCN(CCC)c1ccc(C(O)c2nnc(-c3ccccc3)o2)cc1` (configuration not stated), the cell count was 1610 cells and the inhibition is 106% (active).

Take `Cc1cc(NC(=O)CSc2nc(C(C)C)nc3sc4c(c23)CCC(C)C4)no1` (configuration not stated): the cell count is 1700 cells and the inhibition was 105% (active).

In the case of `CC(NC(=O)c1cccc2ccccc12)c1ccc2c(c1)CCCC2` (configuration not stated), the cell count turned out to be 1640 cells and the inhibition was 98.5% (active).

For `O=[N+]([O-])c1ccccc1N/N=C1\CCc2ccccc21`, the cell count stood at 1520 cells and the inhibition was 31.2% (inactive).

`CCc1ccc(NC(=O)C(C)OC(=O)/C=C/c2cccc([N+](=O)[O-])c2)cc1` (configuration not stated): the cell count was found to be 1510 cells and the inhibition was 48% (inactive).

Regarding `Cc1ccc(N2C(=O)C(NC(=O)c3c(F)cccc3F)(C(F)(F)F)C3=C2CC(C)(C)CC3=O)cc1` (configuration not stated), the cell count stood at 1590 cells and the inhibition was 87.5% (active).

As for `COCCCNC(=O)CN1C(=O)CSc2ccc(S(=O)(=O)N3CCOCC3)cc21`, the cell count amounted to 1530 cells and the inhibition was -1.8% (inactive).

`Cn1c(=O)[nH]c(=O)c2c1nc(N1CCN(C(c3ccccc3)c3ccccc3)CC1)n2CCO`: the cell count is 1570 cells and the inhibition was 78.2% (active).

On to `CCOC(=O)C1=C(CC)OC(N)=C(C#N)C1c1ccc(F)cc1F` (configuration not stated), for which the cell count worked out at 1680 cells and the inhibition is 10.3% (inactive).

As for `COc1ccc(OC)c(-c2csc(-c3cccs3)n2)c1`, the cell count came to 1580 cells and the inhibition was 13.4% (inactive).

On to `CCCc1ccc(-c2csc(NC(=O)Cc3cccs3)n2)cc1`, for which the cell count was found to be 1560 cells and the inhibition was 104% (active).

For the molecule `COc1ccc(/C=C(\NC(=O)c2ccc(OCC(C)C)cc2)C(=O)OCc2ccco2)cc1`, the cell count amounted to 1460 cells and the inhibition is 91.6% (active).

Turning to `COc1cccc(/C=C(/CC(=O)Nc2ccc(N3CCOCC3)cc2)c2nc3ccccc3s2)c1`, the cell count was determined as 1580 cells and the inhibition was 94.7% (active).

On to `COc1ccc(Cl)cc1NC(=O)CN(C)C(=O)CCCc1c[nH]c2ccccc12`, for which the cell count stood at 1450 cells and the inhibition was 85% (active).

For the molecule `CCCCN1C(=O)/C(=C/C=C2/C=Cc3ccccc3N2CC)SC1=S`, the cell count is 1580 cells and the inhibition is -4.78% (inactive).

Take `COc1cc(/C=N/NC(=O)Nc2ccccc2)ccc1OCCOc1ccccc1C`: the cell count amounted to 1640 cells and the inhibition was -21.6% (inactive).

For `O=C(CN1CCc2cc3c(cc2C1)OCCCO3)Nc1ccccc1`, the cell count worked out at 1530 cells and the inhibition is 15.8% (inactive).
